In PubChem BioAssay AID489025 (Southern Research Specialized Biocontainment Screening …, 2010):
About 790 (34%) of roughly 2,300 compounds were called active. No rule for the calls is given here. This is one part of the list. Results with a measured potency or affinity are listed apart.

Assay: THP-1 cell cytotoxicity, dose response, cytotoxicity control for non-replicating M. tuberculosis project (AID 489025)
Conditions: THP-1 cell viability; series mostly up to 40 µM

| SMILES | outcome |
| --- | --- |
| Cc1nnc(N/N=C/c2ccc(-c3ccccc3F)o2)n1N | inactive |
| CN1C(c2ccccc2)CC(=NO)CC1c1ccccc1 (configuration not stated) | inactive |
| O=C(COC(=O)Cc1ccc(Br)cc1)Nc1ccc(N2CCOCC2)cc1 | inactive |
| CC(CN1CCOCC1)OC(=O)c1ccc2c(c1)OCCO2 (configuration not stated) | inactive |
| Cc1[nH]n2c(=O)c3c(nc2c1-c1ccccc1)CCCC3 | inactive |
| N/C(=N\OC(=O)CC1CCCCC1)c1ccncc1 | inactive |
| CCOC(=O)CN(C#N)c1nc(N(C)C)nc(N(C)C)n1 | inactive |
| O=C(N/N=C/c1coc2ccccc2c1=O)c1ccc(Cl)cc1 | inactive |
| CCOc1ccc(/C=N/OCC(=O)Nc2ccc3c(c2)OCO3)cc1 | inactive |
| O=C(COc1ccc(F)cc1)Nc1ccc2c(c1)OCCO2 | inactive |
| O=C(N/N=C/c1ccc[nH]1)c1ccc2c(c1)OCO2 | inactive |
| O=C(NCCc1c[nH]c2ccccc12)c1cc2ccccc2oc1=O | inactive |
| Cc1nnc(SCCC(=O)Nc2ccc(Cl)cc2)o1 | inactive |
| O=C(Nc1ncc2c(n1)-c1ccccc1OC2)c1ccc(F)cc1 | inactive |
| O=C(Cc1ccccc1)Nc1ccc(C(=O)NCC2COc3ccccc3O2)cc1 (configuration not stated) | inactive |
| O=C(COC(=O)CCc1c[nH]c2ccccc12)NCc1ccc2c(c1)OCO2 | inactive |
| O=C(COC(=O)CCc1c[nH]c2ccccc12)NCc1ccc(Cl)cc1 | inactive |
| N#Cc1ccc(COC(=O)CCc2c[nH]c3ccccc23)cc1 | inactive |
| COc1ccc(OC(=O)CCc2c[nH]c3ccccc23)cc1 | inactive |
| Cc1cc(C)c2sc(NC(=O)C3=COCCO3)nc2c1 | inactive |
| O=c1cc(-c2ccncc2)oc2c1ccc1ccccc12 | inactive |
| Cc1ccc(N/N=C2\CS(=O)(=O)N(C)c3ccsc32)cc1 | inactive |
| CCCCOC(=O)C1CCCC(C(=O)OCCCC)N1 (configuration not stated) | inactive |
| CCN1CCC(=NNC(=O)c2ccco2)CC1 | inactive |
| CCOC(=O)c1ccc(N=CC2=C(O)CC(C)(C)CC2=O)cc1 | inactive |

| SMILES | outcome |
| --- | --- |
| CCCn1nnnc1NC(=O)COc1ccc(Br)cc1 | inactive |
| CCCn1nnnc1NC(=O)c1cc(Cl)ccc1Cl | inactive |
| CCOC(=O)C(C)Oc1cc(Cl)c(C=O)cc1OC (configuration not stated) | inactive |
| CSc1ccc(N=Nc2c(C)[nH]n(C)c2=O)cc1 | inactive |
| Cc1ccc(N=Nc2c(C)[nH]n(C(N)=S)c2=O)cc1 | inactive |
| CCc1cc2c(=O)n(C(C)C(=O)OC3CCCCC3)cnc2s1 (configuration not stated) | inactive |
| COc1ccccc1OCCNC(=O)c1cc([N+](=O)[O-])cc([N+](=O)[O-])c1 | inactive |
| CC1CCCN(CCCOc2ccc([N+](=O)[O-])cc2)C1 (configuration not stated) | inactive |
| CC(C)(C)C(=O)COc1ccccc1[N+](=O)[O-] | inactive |
| Cc1cccc(NC(=O)CCSc2nnc(Cc3ccccc3)o2)c1 | inactive |
| CCN1C(=O)CC(N2CCC(c3nc4ccccc4[nH]3)CC2)C1=O (configuration not stated) | inactive |
| CCOC(=O)C(=CNNc1cccc(Cl)c1)C(=O)OCC | inactive |
| Cc1ccc2[nH]c3c(c2c1)CCCC3NCCO (configuration not stated) | inactive |
| Cc1ccc2c(c1)c1c3n2CCN=C3CCC1 | inactive |
| OCC1(CCOc2ccccc2)CCN(Cc2cc(Cl)ccc2O)CC1 | inactive |
| COc1ccc(C2(O)CCN(CCCCOc3ccccc3)CC2)cc1 | inactive |
| COc1cc(NCCC(=O)c2cccs2)c(OC)cc1Cl | inactive |
| Cc1cc(=O)n2cccc(O)c2n1 | inactive |
| CC(C)(C)c1ccc(NC(=O)COc2ccc(-n3ccnc3)cc2)cc1 | inactive |
| Clc1ccc(SCCCCn2ccnc2)cc1 | inactive |
| O=C(O)c1ccc(NS(=O)(=O)/C=C/c2ccccc2)cc1O | inactive |
| Cc1cc(C)cc(NC(=O)COC(=O)CC2CCCC2)c1 | inactive |
| O=C(COc1ccc(Nc2ccccc2)cc1)OCC(=O)N1CCCCC1 | inactive |
| COc1cccc(CC2(CO)CCCN(Cc3sc(N4CCCC4)nc3Cl)C2)c1 (configuration not stated) | inactive |
| O=C(COc1ccc(Cl)cc1)Nc1ccc(Cl)cn1 | inactive |

| SMILES | outcome |
| --- | --- |
| CCCc1nnc(-c2ccc(OC)cc2)o1 | inactive |
| c1ccc(-c2n[nH]c(-c3ccccn3)n2)nc1 | inactive |
| O=C(COc1ccc(Cl)cc1)Nc1ccccc1Cl | inactive |
| CC(C)(C)OC(=O)NCCc1nnc(S(=O)(=O)Cc2ccc(Cl)cc2Cl)o1 | inactive |
| OCC#CCSc1nnc(-c2ccc(Br)cc2)o1 | inactive |
| Cc1cccc(NCc2nnc(-c3ccccc3)o2)c1C | inactive |
| CCOc1ccc(-c2ccc(SCC)nn2)cc1 | inactive |
| O=C(CCSc1ccccn1)c1ccccc1 | inactive |
| O=C(NC1CCCC1)c1nc2c(nnn2Cc2cccc(Cl)c2)c(=O)[nH]1 | inactive |
| CC(C)(C)c1ccc(OCCC(=O)OCC(=O)NC2CCCCC2)cc1 | inactive |
| CC(C)(C)c1ccc(-c2nc(C#N)c(NCCCn3ccnc3)o2)cc1 | inactive |
| N#Cc1nc(-c2cccs2)oc1NCCc1ccccc1 | inactive |
| CCOCCOC(=O)COc1ccc2c(-c3ccccc3)cc(=O)oc2c1 | inactive |
| CCc1nnc(NC(=O)CN2CCN(Cc3ccc(F)cc3)CC2)s1 | inactive |
| Cc1ccc2nc(NC(=O)COC(=O)c3ccc(Br)o3)sc2c1 | inactive |
| CC1CCN(C(=O)COC(=O)CCc2c[nH]c3ccccc23)CC1 | inactive |
| O=C1/C(=C/c2cccs2)COc2ccccc21 | inactive |
| COc1ccc2c3c(cccc13)OCC2=O | inactive |
| O=C(c1ccco1)N1CCN(c2ccc(F)cc2)CC1 | inactive |
| O=S(=O)(NCc1cccnc1)c1ccc(Cl)c(Cl)c1Cl | inactive |
| Cc1cc(C=C2C(=O)NC(=S)NC2=O)c(C)n1C1CCCC1 | inactive |
| CCCn1nnnc1NCc1ccc(CC)cc1 | inactive |
| Cc1ccc(-c2noc(CCCC(=O)Nc3cccnc3)n2)cc1 | inactive |
| CCc1ccc(/C=N/NC(=O)c2ccccn2)cc1 | inactive |
| Cc1ccc(NCCC(=O)c2cccs2)cc1 | inactive |

| SMILES | outcome |
| --- | --- |
| O=C(N/N=C/C=C/c1ccccc1)c1ccccn1 | inactive |
| CCCCCCCC(=O)NNC(=O)c1ccc(F)cc1 | inactive |
| CCCCCCCC(=O)N/N=C(/C)c1c(O)cc(C)oc1=O | inactive |
| CCCCn1nnc(NC(=O)COc2ccc(Cl)c(C)c2)n1 | inactive |
| CCCOC(=O)c1ccc(NC(=O)c2ccccc2OC)cc1 | inactive |
| CN1CCC(O)(c2ccc(Cl)cc2)C(C(=O)c2ccc(Cl)cc2)C1 (configuration not stated) | inactive |
| CCN(CC)S(=O)(=O)c1ccc(C(=O)OCn2nnc3ccccc3c2=O)cc1 | inactive |
| C/C(=N\NC(=O)c1ccco1)c1cc(Cl)sc1Cl | inactive |
| C=C1Cn2c(nnc2-c2ccc(Cl)cc2)S1 | inactive |
| O=C(OCn1nnc2ccccc2c1=O)C1CCCCC1 | inactive |
| Cc1ccc2nc(C)c3c(c2c1)COC3 | inactive |
| O=C(COc1ccccc1)NC1CCCCC1 | inactive |
| CCOC(=O)COc1ccc2c(c1)C(=O)CC1(CCCCC1)O2 | inactive |
| CCOc1ccc(NC(=O)CCNC(=O)c2ccc(Br)cc2)cc1 | inactive |
| O=C(c1ccc(-c2ccc([N+](=O)[O-])cc2)o1)N1CCN(S(=O)(=O)c2cccs2)CC1 | inactive |
| CC1CCN(C(=O)c2ccc(-c3ccccc3Cl)o2)CC1 | inactive |
| O=C(COc1cccc2ccccc12)Nc1nc2ccccc2[nH]1 | inactive |
| CCCN(Cc1nnc(-c2ccccc2Cl)o1)C(=O)c1cc([N+](=O)[O-])cc([N+](=O)[O-])c1 | inactive |
| COc1ccc(CCOC(=O)c2ccc(N)c([N+](=O)[O-])c2)cc1 | inactive |
| Cc1ccc(OCC(=O)Nc2ccc([N+](=O)[O-])cc2)cc1 | inactive |
| COc1ccc(C(=O)COC(=O)COc2ccc(C)c(C)c2)cc1 | inactive |
| CC(C)CN(Cc1c(O)ccc2ccccc12)CC(C)C | inactive |
| Cn1c(=O)c2c(=O)cc(NNC(=O)CC#N)[nH]c2n(C)c1=O | inactive |
| O=C(C/C=N\OCc1ccc([N+](=O)[O-])cc1)Nc1ccccc1 | inactive |
| CN(CC(=O)Nc1ccc(Cl)cc1)C1CCCCC1 | inactive |

| SMILES | outcome |
| --- | --- |
| Cc1ccc(CO/N=C/c2c(O)cc(C)oc2=O)cc1 | inactive |
| CS(=O)(=O)Nc1cccc2cccnc12 | inactive |
| Cc1cc(C)n2nc(S(=O)(=O)Nc3c(Cl)cccc3Cl)nc2n1 | inactive |
| CCSc1nc(O)c(C2OC(=O)c3c2ccc(OC)c3OC)c(=O)n1-c1ccccc1 (configuration not stated) | inactive |
| COc1cc(C=O)ccc1OCCCCOc1ccccc1[N+](=O)[O-] | inactive |
| COc1cc(/C=C/c2ccc3c([N+](=O)[O-])cccc3n2)ccc1OCC(=O)O | inactive |
| C=CCN(CC=C)CC(=O)Nc1ccc(S(N)(=O)=O)cc1 | inactive |
| O=C(OCc1ccc([N+](=O)[O-])cc1)c1ccc2ccccc2n1 | inactive |
| N#CC(C(=O)Nc1ccccc1)=C1Nc2ccccc2N1 | inactive |
| CSCCC(=O)N1CCCC(CNC(=O)c2ccc(-c3ccccc3)cc2)C1 (configuration not stated) | inactive |
| Cc1[nH]n(S(=O)(=O)Cc2ccccc2)c(=O)c1N=Nc1ccccc1Cl | inactive |
| O=C(NN=C(Cc1ccccc1)Cc1ccccc1)c1ccncc1 | inactive |
| O=C(N/N=C/C=C/c1ccccc1)c1ccncc1 | inactive |
| CN1/C(=C\C=N\NC(=O)c2cccnc2)C(C)(C)c2ccccc21 | inactive |
| CCOC(=O)N1CCC(NC(=O)C2CCN(c3nc(-c4ccc(OC)cc4)no3)CC2)CC1 | inactive |
| CCOC(=O)C1CCCN(Cc2nc(Cc3ccccc3Cl)no2)C1 (configuration not stated) | inactive |
| CCCNC(=O)OCC12CC3CC(CC(C3)C1)C2 | inactive |
| O=C(CCCOc1ccccc1)OCn1nnc2ccccc2c1=O | inactive |
| COc1ccccc1N1CCN(C(=O)CCn2c(=O)[nH]c3ccsc3c2=O)CC1 | inactive |
| Cc1ccc(C(=O)COC(=O)c2cccs2)cc1 | inactive |
| Cc1ccc(C(=O)CCC2CCCC2=O)cc1 (configuration not stated) | inactive |
| COc1ccc(-c2[nH]ncc2CN2CCCCCCC2)c(OC)c1 | inactive |
